# The whole screen tested about 340,000 compounds, of which about 420 (0.12%) were called active. About 10% were inconclusive and are not listed. Shown is part of a subset that was picked to be rich in actives. A number with no mark means an inactive call. The call rests on the fitted dose curve; in most records, active means well fitted activation curve with a large enough effect; inconclusive means small, poorly fitted or top-dose-only effect, or another doubt; inactive means no such curve, though single readings can be large or run the other way; cell line not stated here.
# Assay: qHTS for Agonist of gsp, the Etiologic Mutation Responsible for Fibrous Dysplasia/McCune-Albright Syndrome: qHTS; further: nearly all actives have a fitted effect of over 60% in size;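 on activation (cAMP increase): phosphodiesterase inhibitor Ro 20-1724 added with compounds to block cAMP breakdown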
# Details: gsp mutant cells, cAMP HTRF, 30 min; series mostly up to 76.9 µM; activation (cAMP increase): at the top concentration
# Source text: McCune-Albright syndrome (MAS) is a rare disease caused by somatic mutations in Gsgsp), a widely expressed protein central in signal transduction from G-coupled protein receptors (GPCRs). The disease symptoms are diverse, owing to the fact that the patients are mosaics with varying degrees of tissue involvement. Greater than 90% of the mutations in Gs in MAS occur at the R201 position and are equally divided between R201H and R201C. The R201 residue is central in the intrinsic GTPase activity of Gs and the H and C mutations lead to loss of, or impairment of, the GTPase activity. The intrinsic GTPase activity is necessary to terminate the interaction between Gs and adenylate cyclase, and to terminate the cAMP-mediated signaling of the given GPCR pathway. Thus, these activating mutations lead to ligand-independent activation of GPCR pathways. The tissue phenotype is determined by the role of Gs in the function of a given cell, and excess Gs/cAMP signaling in that cell. For example, pituitary somatotrophs overproduce growth hormone in a growth hormone releasing hormone-independent fashion, and gigantism/acromegaly ensues. Skeletal stem cells in the bone marrow behave as if they are under constant parathyroid hormone stimulation and fail to differentiate into osteoblasts and osteocytes, and proliferate as immature osteogenic cells and lead to the marrow fibrosis of fibrous dysplasia of bone. The goal of this project is to identify molecules with stimulatory activity at gsp mutations that will not only allow for in-depth study of the underlying molecular and cellular pathophysiology, but also serve as compounds from which drugs to treat FD/MAS can be developed NIH Chemical Genomics Center [NCGC] NIH Molecular Libraries Probe Centers Network [MLPCN] MLPCN Grant: IRP-FT-DE-2011-01 Assay Submitter (PI): Michael Collins, NIDCR
# 1.#Seed 2000 cells/well in 6 ul DMEM 10% FBS, 1% Pen/Strep, 0.5 mg/ml G418 2.#Incubate 16-24 hr at 37C, 5% CO2, 95% humidity 3.#Aspirate leaving 1 ul residual volume 4.#Dispense 5 ul/well DPBS + 1 mM CaCl2, 0.5 mM MgCl2, 0.05% BSA, 0.005% Tween 20 5.#Aspirate leaving 2 ul residual volume 6.#Dispense 23 nl/well compounds in DMSO 7.#Dispense 1 ul/well 300 uM Ro-20174 in DMEM 10% FBS 8.#Incubate 30 min at 37C, 5% CO2, 95% humidity 9.#Dispense 1.5 ul/well HTRF reagent: cAMP-d2 in lysis buffer 10.#Dispense 1.5 ul/well HTRF reagent: anti-cAMP antibody-K in lysis buffer 11.#Incubate 30 min at room temperature 12.#Detect HTRF signal using EnVision plate reader
# Potency means the concentration at half of the fitted maximal effect.
Structure (SMILES),activation (cAMP increase),Potency
COc1ccc(Cl)cc1NC(=O)CN(C)C(=O)c1cn(-c2ccccc2)nc1-c1cccs1,4.43%,
O=C(NCCN1CCOCC1)c1ccc2c(c1)N(Cc1cccc(Cl)c1)C(=O)c1ccccc1S2(=O)=O,-3.41%,
CC1(c2cccc(Br)c2)NC(=O)N(CC(=O)NCCC2=CCCCC2)C1=O (configuration not stated),-35.7%,
c1ccc2c(c1)nnn2-c1ccncc1,-40.3%,
CCOC(=O)c1cc(-c2sc(NC(=O)c3ccccc3)nc2C)n(CCO)n1,-34%,
COc1ccc(-c2ccc(CN3C(C(C)C)C(=O)N(Cc4cn(CC5CCCCC5)nn4)CCS3(=O)=O)cc2)cn1 (configuration not stated),4.31%,
CCN(CC)C(=O)c1sc2nc(-c3ccccc3)ccc2c1N,-3.88% [at 15.4 µM],
COc1ccc(NC(=O)CCCOc2ccc(C(C)=O)cc2)cc1S(=O)(=O)N1CCCCC1,-9.18%,
CCOc1ncccc1C(=O)Nc1ccc(S(=O)(=O)Nc2nc(C)cc(C)n2)cc1,,10 µM (active)
CN(C)C(CNC(=O)c1cc(Br)c(Br)s1)c1ccco1 (configuration not stated),-58.5%,
CC1C(C)N(C(=O)CCl)c2ccccc2N1C(=O)CCl (configuration not stated),-0.561% [at 15.4 µM],
C[C@@H]1CN([C@@H](C)CO)C(=O)c2cc(NS(C)(=O)=O)ccc2O[C@@H](C)CCCCO[C@H]1CN(C)C(=O)Nc1ccc2c(c1)OCO2,-24.6%,
CC(C)n1ncc2c(C(=O)N3CCN(Cc4cccs4)CC3)cc(C3CC3)nc21,7.9%,
Cc1ccc(C(=O)OCC(=O)NC2CCCCCCC2)cc1C,-30.5%,
O=C(CSc1ccc(Cl)cc1)NC1CC1,-72.4%,
CSc1ncnc2c1ncn2CCCNCC(C)c1ccccc1 (configuration not stated),-17.8%,
CCOc1cc(/C=N/NC(=O)c2c(C)nc3ccc(Cl)cn23)ccc1O,-9.2%,
O=C(OCC(=O)N1CCCCCC1)c1cccc(Cl)c1Cl,7.89%,
COc1cc(C)c(CN2CCN(C(=O)CCC(=O)c3ccc(C)s3)CC2)cc1OC,-203%,
CS(=O)(=O)c1sc2nc(-c3ccccc3)cc(-c3ccccc3)c2c1N,,7.08 µM (active)
O=Cc1cn(CCOc2ccc(F)cc2)c2ccccc12,-27.8%,
COc1ccc(/C=C2\SC(=S)N(CCC(=O)N3CCOCC3)C2=O)cc1OC,-44.9%,
CC(C)N=C1CCCC1C(=S)SSC(=S)C1CCCC1=NC(C)C (configuration not stated),-39.5%,
CC(=NNC(N)=O)C1CC2CCC1CC2 (configuration not stated),23.2%,

Structure (SMILES),activation (cAMP increase),Potency
Cc1cccn2c(=O)c3cc(C#N)c(=NC(=O)c4cccnc4)n(CC4CCCO4)c3nc12 (configuration not stated),26.8%,
CC(=O)Nc1ccc(C=Cc2ccc([N+](=O)[O-])cc2)cc1,-3.38%,
O=S1(=O)CCN(C2CCCCCCCCCCC2)CC1,-79.5%,
COc1cc2c(cc1OC)CN(C(C)C(=O)Nc1cccc(S(=O)(=O)N3CCOCC3)c1)CC2 (configuration not stated),,10 µM (active)
C[C@H]1CN([C@@H](C)CO)C(=O)c2cc(-c3ccccc3F)cnc2O[C@H]1CN(C)C(=O)C1CCOCC1,-52.9%,
O[C@H]1C[C@H](c2ccc(Cl)cc2)N(Cc2cccs2)C[C@@H]1n1cc(C2CC2)nn1,-12.1%,
COCCCn1c(C(=O)NC2CCCCC2)cc2c(=O)n3cccc(C)c3nc21,27.2%,
O=C(O)c1ccccc1NC(=O)c1ccccc1-c1ccccc1C(=O)O,-12.9%,
C[C@H]1Cn2cnc(C(=O)N[C@@H](Cc3c[nH]c4ccccc34)C(=O)OC(C)(C)C)c2C(=O)N1,-4.83%,
C=CCn1c2ccccc2c2nnc(SCc3[nH]c(=O)[nH]c3C(=O)CCCCC(=O)OCC)nc21,,2 µM (active)
O=C(NCc1ccccc1)C1CNCC(C(=O)NCc2ccccc2)C1 (configuration not stated),4.24%,
COc1ccc(S(=O)(=O)N2CCN(CC(=O)N3CCNC3=O)CC2)cc1OC,-61.6%,
COc1ccc(-c2cnc3c(c2)C(=O)N([C@H](C)CO)C[C@@H](C)[C@H](CN(C)Cc2ccccc2)O3)cc1,5.7%,
O=C(NN=Cc1ccc2c(c1)CCC2)c1ccccc1O,5.61%,
CC1=C(C(=O)N2CCOCC2)CC(CC(=O)NCC2CCCCC2)C(=O)N1Cc1ccc(F)cc1 (configuration not stated),19.8%,
Cc1ccc(S(=O)(=O)N2C[C@]3(O)C[C@@H]4C(=O)N(c5ccccc5)C(=O)[C@@H]4C[C@]3(OC(=O)NC3CC3)C2)cc1,-30.1%,
CCc1ccccc1NC(=O)CN1CCN(C(=O)c2cc(C3CC3)nn2-c2ccccc2)CC1,-23.3%,
CCc1ccc(S(=O)(=O)N/N=C\c2ccc([N+](=O)[O-])o2)cc1,-10.5%,
O=C1OCCC1=COCCCCOC=C1CCOC1=O,-17.1%,
COc1ccccc1C(=O)NC(=S)Nc1ccc(N2CCOCC2)cc1,-479%,
CC1=C(C(=O)Nc2cccc(C(=O)NCC(C)c3ccccc3)c2)SCCO1 (configuration not stated),10.4%,
CCCCCCn1c(=O)n2n(c1=O)C[C@]1(OC(=O)NCc3ccc(OC)c(OC)c3)CN(S(=O)(=O)c3ccc(C)cc3)C[C@]1(O)C2,-93.1%,
CC1(C2CC2)NC(=O)N(CC(=O)N2CCN(c3ccccc3F)CC2)C1=O (configuration not stated),0.197%,

# From PubChem BioAssay AID624287 (National Center for Advancing Translational Sciences (NCATS), 2012)
